Measured values from PubChem BioAssay AID592 (National Center for Advancing Translational Sciences (NCATS), 2007).
Screen size: about 59,000 compounds; fewer than 10 were called active. No rule for the calls is given here. A selection follows.

Test: qHTS Assay for Spectroscopic Profiling in A647 Spectral Region
Details: Compound fluorescence, A647 channel (570/671 nm), Tris buffer; hits give high values
Source text: NIH Molecular Libraries Screening Centers Network [MLSCN] NIH Chemical Genomics Center [NCGC] […] Occasionally, the artifactual effect may originate from the compounds own spectral or other biophysical properties which generally tend to track its assay concentration. Pre-screening/profiling the library with respect to the compounds spectral properties should help one exclude false positives early on. While the most informative fluorescent profiling data set is obtained by performing a full excitation and emission scan of each well by using a monochromator-based plate reader, such an approach is practical only on a very limited scale as scanning each well requires long time. An alternative approach, applied here, is to perform plate reader scans using selected excitation and emission wavelength pairs to generate a multidimensional relational database that correlates compound concentration and the respective relative fluorescence intensity at a given wavelength set. A standard curve of Alexa 647 (A647) present on each plate as six-point concentration series, was used to compute a normalized fluorescence response, termed dye-equivalent concentration, for each compound at each concentration.
NCGC Assay Protocol Summary: Buffer: 100 mM Tris buffer, pH 8.0 Dye standard plate: The wells in columns 1 through 4 of a Kalypsys polypropylene 1536-well compound plate were filled with standard solutions of fluorophore corresponding to the spectral region of interest. Solutions of A647 were placed in the following wells: AC1, AD1: 3 mM, AC2, AD2: 300 uM, AC3, AD3: 30 uM, AC4, AD4: zero (DMSO), AE1, AF1: 3 uM, AE2, AF2: 900 nM, AE3, AF3: 300 nM, AE4, AF4: zero (DMSO). Assay Steps: Six uL of buffer were dispensed to 1536-well Greiner black plates. Compounds and dye standards (23 nL) were transferred via Kalypsys PinTool. The plates were incubated for 15 min at room temperature, and then read on ViewLux (Perkin-Elmer) High-throughput CCD imager using 570 nm and 671 nm excitation and emission filter set. Keywords: NIH Roadmap, MLSCN, MLI, MLSMR, qHTS, NCGC, A647, A-647, Fluorescent Profiling.

Max dye-equivalent concentration, inactive:
O=C1c2ccccc2C(=O)N1CCCSc1ccccc1 1 nM
Cc1ccc(NC(=O)C2CCCN(S(=O)(=O)c3c(C)noc3C)C2)c(C)c1 (stereo not given) 5.9 nM
CCCNS(=O)(=O)c1ccc(CCC(=O)NCc2cccnc2)cc1 46 nM
Cn1c(=O)[nH]c(=O)c2c1nc(CN(Cc1ccccc1)Cc1ccccc1)n2CCN1CCOCC1 2 nM
CCn1c(=O)cc(SCC(=O)NCc2ccc3c(c2)OCO3)c2ccccc21 34 nM
CCc1cc2c(=O)c(-c3ccon3)c(N)oc2cc1OC 23 nM
N#Cc1cccc(NC(=O)CCC2CCCC2)c1 1 nM
Cc1nnc(SCc2ccc(C(=O)c3ccc(Cl)cc3)o2)n1-c1ccccc1 1.7 nM
Cn1c2ccccc2c2c(C(=O)N3CCN(c4ccc(F)cc4)CC3)cn(C3CCCC3)c(=O)c21 2.8 nM
CCn1c(Cc2ccccc2)nnc1SCc1nc2ccccc2c(=O)[nH]1 3.7 nM
CCCOc1ccc(-c2nc(N)n[nH]2)cc1 1 nM
Cc1nnc(SCC(=O)N2CCc3ccccc32)n1-c1ccccc1 30 nM
O=C(Nc1c[nH]c(=O)[nH]c1=O)Oc1ccccc1 1 nM
COC(=O)c1c(NC(=O)CSc2nncs2)sc2c1CCCCC2 57 nM
CCCCN(CCCC)C(=O)CCS(=O)(=O)c1ccc2c(c1)n(C)c(=O)c(=O)n2C 16 nM
COc1cc(NS(=O)(=O)c2ccc(NC(C)=O)cc2)cc(OC)c1 2 nM
COc1ccc(S(=O)(=O)N2CCN(c3ncnc4c(-c5ccccc5)nsc34)CC2)cc1 45 nM
C#CCN1C(=O)C(O)(CC(=O)c2cc(OC)ccc2OC)c2ccccc21 (stereo not given) 44 nM
COc1ccc2c(c1)C(C)=CC(C)(C)N2C(=O)CNCc1ccc2c(c1)OCO2 27 nM
CN(C)Cc1c(C#N)c2ccccc2n1C 1 nM
CN1CCCC(OC(=O)COc2ccc(Br)cc2)C1 (stereo not given) 2.1 nM
Fc1ccc2nc(Nc3nc4c(s3)CCCC4)sc2c1 34 nM
Cc1n[nH]c(C)c1S(=O)(=O)N1CCCC(C(=O)NCC2COc3ccccc3O2)C1 (stereo not given) 15 nM
CCON=C1C(C)(C)C(C)(C)C(C)(C)C1(C)C 1 nM
CC(C)c1ccc(N2CC(C(=O)Nc3nccs3)CC2=O)cc1 (stereo not given) 1 nM
Cc1nc(NC(=O)CCC(=O)O)sc1C(=O)N(C)C 1 nM
Cc1nc2ncnn2c(C)c1CCC(=O)N1CCN(C(=O)c2ccco2)CC1 1 nM
CN1CCc2c(sc3c2c(NCc2ccco2)nc2nnnn23)C1 1 nM
CCN(C(=O)CSc1ncn[nH]1)c1cccc2ccccc12 1 nM
Cc1nn(-c2ccccc2)c2sc(C(=O)N(Cc3ccco3)C(C)C(=O)NC(C)(C)C)cc12 (stereo not given) 1 nM
COc1ccc2c(c1)CCc1c(C(=O)Nc3c(C)n(C)n(-c4ccccc4)c3=O)noc1-2 1 nM
Cc1cc2ccccc2n2c(SCC(=O)N3CCN(C(=O)c4ccco4)CC3)nnc12 3.8 nM
CCSc1nc2c(c(=O)[nH]1)C(c1cccnc1)C(C(=O)OC(C)C)=C(C)N2 (stereo not given) 29 nM
CCOc1cc(CO)ccc1OCC(=O)N1CCCCC1 5.6 nM
COC(=O)Nc1c(C)n(C)n(-c2ccccc2)c1=O 1 nM
CCN(CC)C(=O)C1CCC(C)(C(=O)O)C1(C)C (stereo not given) 5.6 nM
O=C(O)c1c(Br)c(Br)c(Br)c(Br)c1C1c2ccc(O)cc2Oc2cc(O)ccc21 1 nM
O=C(Nc1ccon1)c1cccc(Cl)c1 1 nM
Cc1cccc2cc(CN(Cc3ccc4c(c3)OCO4)Cc3nnnn3C3CCCC3)c(=O)[nH]c12 1 nM
COCCCn1c(CCC(=O)O)ccc1-c1ccc(F)cc1 26 nM
COCCn1nnnc1CN1CCC(NC(=O)Nc2cccc(OC)c2)CC1 41 nM
O=C(O)[C@@H](S)[C@H](S)C(=O)O 1.2 nM
COCCCNC(=O)CSc1nc2ccc(N3CCOCC3)cc2c(=O)n1CCc1ccccc1 19 nM
Cc1ccc(-c2noc(CSc3nnc(-c4ccccc4)n3C)n2)cc1 17 nM
COc1ccc(C2OC(=O)CC2C(=O)NC(C)C)cc1 (stereo not given) 2.6 nM
Cc1cc(Cl)c(S(=O)(=O)NCC2CCCO2)cc1OCC(N)=O (stereo not given) 1 nM
CC1(N2CCOCC2)CC2(O)C(=[N+]1[O-])CCc1nonc12 (stereo not given) 31 nM
Cc1ccc(C(=O)O)cc1S(=O)(=O)NCC1CCCO1 (stereo not given) 1 nM
O=C(c1ccncc1)N1CCC2(CCCN(C(c3ccccc3)c3ccccc3)C2)CC1 10 nM
C[C@@H]1CC[C@H]2[C@H](C)[C@H]3[C@H](C[C@H]4[C@@H]5CC=C6C[C@@H](O)CC[C@@]6(C)[C@@H]5C[C@@H](O)[C@]34C)N2C1 2.4 nM
Cn1nnnc1SCC(=O)N1CCN(C(c2ccccc2)c2ccccc2)CC1 1 nM
CCCC(C)n1[nH]c(=O)c2c(C)cc(C)nc21 (stereo not given) 16 nM
N#Cc1c2c(c(-c3ccccc3)[nH]c1=O)CCCC2 55 nM
Cc1ccccc1C(=O)Nc1cccc(-c2nnc(SCC(=O)O)n2C)c1 18 nM
O=C(Nc1ccccc1C(=O)N1CCOCC1)C1CCC(=O)N1C1CCCC1 (stereo not given) 14 nM
O=S(=O)(c1ccccc1)N(CC(O)CN1CCCCC1)c1ccccc1 (stereo not given) 1 nM
CCC(C)(C)n1nnnc1C(c1cccs1)N1CCN(Cc2ccccc2)CC1 (stereo not given) 35 nM
Cc1c(C(=O)Nc2ccccc2Cl)oc2ccc(S(=O)(=O)N3CCC4(CC3)OCCO4)cc12 45 nM
CCC(Oc1ccccc1)C(=O)NCc1cccnc1 (stereo not given) 1.3 nM
CC(C)OC(=O)c1sc2nc3c(cc2c1N)C(=O)CCC3 12 nM
Cn1cc(-c2nc3cncnc3n(-c3ccccc3)c2=O)c2ccccc21 1 nM
O=C(/C=N/O)Nc1ccccc1 1 nM
CCOC(=O)N1CCN(S(=O)(=O)c2ccc(C(=O)Nc3ccc(F)cc3F)cc2)CC1 29 nM
COc1ccccc1N1CCN(CCCCOc2ccc(F)cc2)CC1 1 nM
COc1ccc2nc(N3CCCC(O)C3)c(C#N)cc2c1 (stereo not given) 22 nM
CCCCN(CC)CCCNC(=O)CS(=O)(=O)Cc1nc(-c2cccc(OC)c2)oc1C 1 nM
COC(=O)c1ccccc1NC(=O)CN(Cc1ccccc1)S(C)(=O)=O 1 nM
COc1cccc(OC)c1OCCN1CCN(C(=O)c2ccco2)CC1 1 nM
Cc1cc(Cl)ccc1N1C(=O)CC(SCCC(=O)O)C1=O (stereo not given) 1 nM
COc1ccc(CC(=O)Nc2c3c(nn2-c2cccc(Cl)c2)CS(=O)C3)cc1 (stereo not given) 12 nM
Cc1c(C(=O)OCc2cc(=O)n3cc(Br)ccc3n2)oc2ccccc12 28 nM
CCOC(=O)N1CCN(C(=O)c2cn(C)c3ccc(S(=O)(=O)N4CCCC4)cc3c2=O)CC1 21 nM
Cc1cc(NC(=O)COc2ccc(Cl)cc2Cl)n(CCC#N)n1 18 nM
Cc1ccc(S(=O)(=O)NCc2cn3ccsc3n2)c(C)c1 18 nM
CCOc1cc(-c2nc3cc(C)ccn3c2NCC2CCCO2)ccc1O (stereo not given) 14 nM
CC(C)C(C(=O)NC1CCCCC1)N(CC1CCCO1)C(=O)CNS(=O)(=O)c1ccc(F)cc1 (stereo not given) 1 nM
COc1ccccc1N1CCN(c2nc3ccccc3n3nnnc23)CC1 42 nM
O=C(c1cccc(F)c1)N1CCC2(CC1)CCN(c1ccccc1)CC2 1.1 nM
COc1ccccc1CNCc1cccs1 25 nM
O=C(CN1C(=O)COc2ccccc21)NCCN1CCc2ccccc2C1 23 nM
CC(C)CCNC(=O)C(C)N(C(=O)Cn1nnc(-c2ccc(F)cc2)n1)C1CCCC1 (stereo not given) 1 nM
CN1CCN(S(=O)(=O)c2ccc(NC(=O)c3ccco3)cc2)CC1 3.8 nM
CCOC(=O)CSc1nc2sc3c(c2c(=O)[nH]1)CC(C)(C)OC3 2.2 nM
Cc1cc(=O)oc(C)c1C(=O)Nc1cnc2ccccc2c1 5.4 nM
CN(C)CCSc1nc(N)c2c3c(sc2n1)COC(C)(C)C3 6.7 nM
Cc1ccc(C(=O)CSc2nnc(Cn3nnc4ccccc43)n2C)cc1 15 nM
CCCc1cc(=O)n2[nH]c(SCc3ccccc3)nc2n1 28 nM
O=C(c1ccco1)N(Cc1nc2ccccc2c(=O)[nH]1)C1CCCC1 41 nM
COC(=O)[C@H](CCSC)NC(=O)Nc1ccc(OC)cc1 5.2 nM
CC[N+](C)(CC)CCC[n+]1c(-c2ccccc2)c2cc(N)ccc2c2ccc(N)cc21 1.7 nM
